Results as given in PubChem BioAssay.
Where “and” joins values, the source holds several entries; their conditions need not be identical. Identical values can stand only once. Results filed as inconclusive are left out. For some assays here: Potency and affinity values are given separately. Where a structure was tested more than once in an assay, its records may differ in their call. Calls of active or inactive are those of the source. Cut-off read from the data, not from the text of the source, unless noted: active = parasite load remaining mostly below about 12% (no sharp cut-off); inactive = mostly above about 10%.

Legend:
[1] = target: ATP-dependent translocase ABCB1 (Homo sapiens) (UniProt P08183); test: P-glycoprotein substrate transport blockade – cell-based (AID 377; in the data active = fluorescence slope change above about 50%); settings: MDR1-expressing cells, fluorescent substrate accumulation slope; stronger effect = higher value; concentration not given here
[2] = blockers of polyQ-driven CASP3 activation – cell-based (AID 1583); settings: polyglutamine-induced caspase-3 activation, cell assay; stronger effect = higher value;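 tested at 10 µM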
[3] = yeast 75Q aggregation reduction – 75Q-TubU reporter (AID 1593); settings: Yeast 75Q polyglutamine aggregation reporter
[4] = restoration of touch response, mutant HTT neurons – whole organism, C. elegans mechanosensory neurons, N-terminal huntingtin (AID 1599); settings: C. elegans polyQ-huntingtin mechanosensory neurons, stronger effect = higher value
[5] = blockers of cytochrome c efflux from mitochondria – biochemical, purified mitochondria (AID 1603); settings: stronger effect = lower value;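 note: mouse liver mitochondria challenged with calcium chloride; signal normalized to the plate average as 100%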
[6] = polyglutamine aggregate formation blockers (AID 1604); settings: polyglutamine-induced protein aggregation inhibition assay; stronger effect = higher value; tested at 2.5 µM
[7] = glutamate transport activators, MN-1 cells, MN-1 cell line (AID 1612); settings: MN-1 motor neuron cells, stronger effect = higher value;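 note: tested at 1 µM final; 0% = mean of DMSO vehicle wells on each plate; positive means more glutamate uptake than control and negative means less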
[8] = GFP-Q80 aggregate reduction, neuronal-like cells, cell-based, NGF-treated PC12, GFPQ80 (AID 1614); settings: PC12 NGF-treated GFP-polyQ80 inclusion reduction;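 note: lower means fewer inclusions and 0 means no inclusions at all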
[9] = 75Q-TubH aggregate inhibition, S. cerevisiae, yeast (AID 1616); settings: S. cerevisiae 75Q-TubH polyglutamine aggregation suppression; stronger effect = higher value
[10] = compounds altering viability of human ES cells (AID 493140; call rule not given here;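 note: cells exposed to compounds for four days before counting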); settings: human embryonic stem cell survival screen; stronger effect = higher value
[11] = P. berghei load reduction in hepatocytes – cell-based, HepG2, luciferase luminescence, HepG2 viability, primary screen (AID 624349);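 note: 100% = mean of DMSO negative control wells on the same plate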; settings: P. berghei liver stage in HepG2, luciferase luminescence, concentration not given here; parasite load remaining: stronger effect = lower value; viability: measured here: HepG2 viability without parasites
[12] = target: 6-phosphogluconate dehydrogenase, decarboxylating (Homo sapiens) (UniProt P52209); test: inhibition of human phosphogluconate dehydrogenase – biochemical, recombinant enzyme, NADPH absorbance, primary screen (AID 1159550;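 active = at least 20% inhibition of 6-phosphogluconate dehydrogenase activity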); settings: recombinant 6PGD, NADPH absorbance 341 nm; at 10 µM; stronger effect = higher value
[13] = EMT-state selective cytotoxicity in co-culture – imaging, PC-3E GFP, TEM4-18 mCherry, primary screen (AID 1345086;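 active = compounds killing one labelled cell type while sparing the other, by normalised counts and ratio limits, not self-fluorescent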;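 for all read-outs here: cells exposed to compound for 72 h before imaging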;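 for red/green cell ratio (normalised): normalised mesenchymal count divided by normalised epithelial count so high means epithelial killing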); settings: PC-3E GFP / TEM4-18 mCherry co-culture, imaging cell counts, at 1 µM; for red/green cell ratio (normalised): actives lie on both sides
[14] = tested on: Aerobactin synthetase IucA (Klebsiella pneumoniae hvKP1); test: IucA enzyme inhibition, primary screen, biochemical, Spectrum library (AID 1346200; call rule not given here;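 note: 100% = wells without compound and 0% = wells lacking enzyme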); settings: malachite green pyrophosphate, A620, at 8 µM, stronger effect = lower value
[15] = viability loss with induced miR-34 in A549 – imaging, A549 dox-inducible miR-34, nuclei and caspase counts, primary screen (AID 1347080;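 active = compounds whose cell count with miR-34 switched on is under 0.7 times the count with it off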); settings: A549 miR-34 inducible, Hoechst nuclei count, 48 h
[16] = target: Mitogen-activated protein kinase 7 (Homo sapiens) (UniProt Q13164); test: Gal4-ERK5 driven luciferase induction – cell-based, HTS, primary screen (AID 1508626;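 active = luciferase signal above three times the same-plate solvent-only control wells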;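 note: luciferase driven by Gal4-ERK5 fusion binding five Gal4 sites before minimal TATA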); settings: HeLa Gal4-ERK5 transactivation, 18 h, at 5 µM, stronger effect = higher value
[17] = target: NAD(+) hydrolase SARM1 (Homo sapiens) (UniProt Q6SZW1); test: blocking NAD cleavage by SARM1 SAM-TIR – cell lysate, NAD-Glo luminescence (AID 1508614;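 active = compound whose remaining NAD level is above about 45 nM, limit read from the data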;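 note: higher remaining NAD means stronger inhibition of SARM1 NADase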); settings: SAM-TIR HEK293T lysate NADase, at 1 µM, stronger effect = higher value
[18] = tested on: Aerobactin synthetase IucA (Klebsiella pneumoniae, hypervirulent); test: biochemical IucA inhibition screen of LOPAC library by absorbance (AID 1346212; call rule not given here;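 note: 100% = no compound wells and 0% = no enzyme wells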); settings: IucA enzyme assay, absorbance (OD) readout; stronger effect = lower value; concentration not given here
[19] = galactose survival enhancers in mitochondrial complex I cybrids – cell-based, galactose medium, ATP luminescence, primary screen (AID 1645843;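 active = z-score of at least 1.8 in each of two replicates, scored against plate mean and spread of sample wells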;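 note: positive z means more ATP and so rescue of galactose-driven cybrid death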); settings: complex I mutant cybrid cells, 72 h, stronger effect = higher value
[20] = MELAS cybrid and Rieske KO viability enhancers – cell-based, MELAS cybrids, Rieske KO mouse fibroblasts, CellTiter-Glo, primary screen (AID 1508586;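 active = mean z-score across replicates of 1.96 or higher in either the MELAS or the Rieske mutant cell line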;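 note: z relative to plate mean and SD of compound and empty wells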); settings: low glucose
[21] = measured here: epithelial PC-3E GFP cell survival
[22] = measured here: mesenchymal TEM4-18 mCherry cell survival
[23] = measured here: relative caspase fold change +Dox/-Dox
[24] = measured here: total cells with miR-34 induction, stronger effect = lower value
[25] = measured here: total cells without miR-34 induction
[26] = MELAS cybrid survival, CellTiter-Glo 48 h, stronger effect = higher value
[27] = Rieske KO mouse fibroblast survival, CellTiter-Glo 72 h

Mitogen-activated protein kinase 7 (Homo sapiens), sequence (Q13164 whole entry, looked up, the tested form may be a part): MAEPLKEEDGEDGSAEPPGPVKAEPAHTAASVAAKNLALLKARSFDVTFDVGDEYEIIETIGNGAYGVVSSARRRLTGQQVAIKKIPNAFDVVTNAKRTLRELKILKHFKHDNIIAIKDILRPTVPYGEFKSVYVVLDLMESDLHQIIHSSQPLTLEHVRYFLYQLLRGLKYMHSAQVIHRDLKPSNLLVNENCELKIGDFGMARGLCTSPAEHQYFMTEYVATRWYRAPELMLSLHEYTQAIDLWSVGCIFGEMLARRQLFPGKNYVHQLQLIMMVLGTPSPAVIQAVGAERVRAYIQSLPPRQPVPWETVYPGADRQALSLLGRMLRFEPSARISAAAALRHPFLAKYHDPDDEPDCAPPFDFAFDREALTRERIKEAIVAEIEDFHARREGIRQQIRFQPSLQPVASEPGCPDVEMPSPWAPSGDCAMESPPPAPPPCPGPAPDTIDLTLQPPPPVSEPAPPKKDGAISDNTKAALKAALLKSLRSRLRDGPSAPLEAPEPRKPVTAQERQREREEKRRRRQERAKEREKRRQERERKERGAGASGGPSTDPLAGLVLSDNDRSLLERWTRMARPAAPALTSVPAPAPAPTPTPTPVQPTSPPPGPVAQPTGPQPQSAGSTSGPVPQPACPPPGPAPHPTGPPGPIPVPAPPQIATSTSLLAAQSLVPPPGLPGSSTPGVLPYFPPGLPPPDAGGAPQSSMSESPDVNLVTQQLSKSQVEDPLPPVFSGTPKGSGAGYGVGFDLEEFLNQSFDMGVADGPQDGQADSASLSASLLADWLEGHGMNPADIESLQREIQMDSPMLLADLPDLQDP
6-phosphogluconate dehydrogenase, decarboxylating (Homo sapiens), sequence (P52209 whole entry, looked up): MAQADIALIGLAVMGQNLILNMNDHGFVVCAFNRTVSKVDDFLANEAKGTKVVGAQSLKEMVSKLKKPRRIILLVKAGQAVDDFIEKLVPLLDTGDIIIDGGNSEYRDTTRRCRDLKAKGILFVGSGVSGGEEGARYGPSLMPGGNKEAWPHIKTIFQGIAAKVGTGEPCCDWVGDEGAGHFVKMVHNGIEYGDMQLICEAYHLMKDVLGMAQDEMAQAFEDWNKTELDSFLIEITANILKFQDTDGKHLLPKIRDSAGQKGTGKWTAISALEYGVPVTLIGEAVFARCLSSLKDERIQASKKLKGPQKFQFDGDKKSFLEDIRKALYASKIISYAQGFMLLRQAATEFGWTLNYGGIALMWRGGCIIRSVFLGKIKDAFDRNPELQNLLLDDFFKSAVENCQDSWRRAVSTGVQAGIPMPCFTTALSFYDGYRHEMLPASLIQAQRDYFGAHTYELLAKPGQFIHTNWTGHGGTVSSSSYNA
NAD(+) hydrolase SARM1 (Homo sapiens), sequence (Q6SZW1 whole entry, looked up): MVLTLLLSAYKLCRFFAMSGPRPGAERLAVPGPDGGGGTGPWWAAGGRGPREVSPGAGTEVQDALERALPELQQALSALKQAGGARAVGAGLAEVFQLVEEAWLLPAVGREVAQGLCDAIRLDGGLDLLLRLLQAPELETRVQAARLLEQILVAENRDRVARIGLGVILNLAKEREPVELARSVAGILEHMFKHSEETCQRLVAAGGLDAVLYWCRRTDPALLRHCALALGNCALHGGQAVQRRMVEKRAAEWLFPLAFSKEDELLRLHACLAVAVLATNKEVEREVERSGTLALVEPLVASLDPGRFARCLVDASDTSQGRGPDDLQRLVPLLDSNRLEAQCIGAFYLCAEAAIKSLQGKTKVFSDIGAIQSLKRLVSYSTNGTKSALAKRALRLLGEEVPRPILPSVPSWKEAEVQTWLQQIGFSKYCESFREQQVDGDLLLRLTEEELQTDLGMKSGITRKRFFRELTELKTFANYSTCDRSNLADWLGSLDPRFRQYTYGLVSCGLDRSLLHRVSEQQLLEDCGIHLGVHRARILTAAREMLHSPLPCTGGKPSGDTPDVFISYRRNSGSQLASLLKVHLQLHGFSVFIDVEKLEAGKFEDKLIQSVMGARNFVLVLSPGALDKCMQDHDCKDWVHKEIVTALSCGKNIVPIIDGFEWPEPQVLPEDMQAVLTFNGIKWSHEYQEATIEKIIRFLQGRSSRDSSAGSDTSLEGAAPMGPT
ATP-dependent translocase ABCB1 (Homo sapiens), sequence (P08183 whole entry, looked up): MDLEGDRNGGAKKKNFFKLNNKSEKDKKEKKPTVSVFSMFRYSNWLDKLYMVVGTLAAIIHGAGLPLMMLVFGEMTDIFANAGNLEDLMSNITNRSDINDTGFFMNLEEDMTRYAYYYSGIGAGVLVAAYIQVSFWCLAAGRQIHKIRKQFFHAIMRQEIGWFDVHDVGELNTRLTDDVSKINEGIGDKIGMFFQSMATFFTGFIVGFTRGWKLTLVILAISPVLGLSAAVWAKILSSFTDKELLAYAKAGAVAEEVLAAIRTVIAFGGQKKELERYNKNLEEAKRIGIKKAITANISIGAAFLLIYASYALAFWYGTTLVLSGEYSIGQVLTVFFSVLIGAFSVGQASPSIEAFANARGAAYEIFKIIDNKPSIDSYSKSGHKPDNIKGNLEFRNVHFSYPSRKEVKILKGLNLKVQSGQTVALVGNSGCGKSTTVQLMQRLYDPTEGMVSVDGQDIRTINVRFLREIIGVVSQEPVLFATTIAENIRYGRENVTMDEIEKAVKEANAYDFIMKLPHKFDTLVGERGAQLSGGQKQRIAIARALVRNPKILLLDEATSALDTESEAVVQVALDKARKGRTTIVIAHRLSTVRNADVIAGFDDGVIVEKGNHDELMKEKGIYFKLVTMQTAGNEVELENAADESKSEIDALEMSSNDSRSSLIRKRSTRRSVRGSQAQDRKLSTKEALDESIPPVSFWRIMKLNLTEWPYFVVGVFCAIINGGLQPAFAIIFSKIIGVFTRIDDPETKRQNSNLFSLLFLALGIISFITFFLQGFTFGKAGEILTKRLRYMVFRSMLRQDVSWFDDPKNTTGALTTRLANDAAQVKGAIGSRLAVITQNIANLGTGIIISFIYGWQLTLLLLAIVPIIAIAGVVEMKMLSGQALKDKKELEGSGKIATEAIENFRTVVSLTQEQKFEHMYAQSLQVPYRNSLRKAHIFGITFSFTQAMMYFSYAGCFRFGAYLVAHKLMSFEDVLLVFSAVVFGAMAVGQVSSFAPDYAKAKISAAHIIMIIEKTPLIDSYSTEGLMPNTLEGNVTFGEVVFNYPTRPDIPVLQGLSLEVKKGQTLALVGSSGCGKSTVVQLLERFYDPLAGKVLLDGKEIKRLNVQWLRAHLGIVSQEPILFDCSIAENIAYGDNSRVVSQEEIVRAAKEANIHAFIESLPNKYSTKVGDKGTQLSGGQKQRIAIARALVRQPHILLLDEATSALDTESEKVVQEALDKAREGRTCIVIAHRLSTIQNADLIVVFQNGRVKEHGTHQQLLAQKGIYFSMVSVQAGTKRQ

COc1ccc2c3c([nH]c2c1)C(C)=NCC3
fluorescence slope change [1]: 7.9% (inactive)
inhibition [2]: -62.4%
score [3]: 1.32
rescue above control [4]: -1.53
cytochrome c release ratio [5]: 0.94
inhibition of aggregation [6]: 51%
glutamate uptake change [7]: 48%
inclusion score [8]: 2
aggregation suppression score [9]: 0.883
survival [10]: 6 (inactive)
parasite load remaining [11]: 83.9% (inactive) and 28.8% (inactive) and 84.4% (inactive)
viability [11]: 103% and 71.6% and 83.5%
inhibition [12]: -10.2% (inactive)
red/green cell ratio (normalised) [13]: 0.92 (inactive)
normalised cell number [13, 21]: 1.06
normalised cell number [13, 22]: 0.98
activity remaining [14]: 124% (inactive)
fold change ([15]; stronger effect = lower value): 0.95 (inactive)
fold change [15, 23]: 1.3
cell count [15, 24]: 8720
cell count [15, 25]: 9180
luciferase signal [16]: 68 AU (inactive)

O=[N+]([O-])c1cc([As](=O)(O)O)ccc1O
inhibition [2]: 4.6%
score [3]: 1.17
rescue above control [4]: -4.04
cytochrome c release ratio [5]: 1.09
inhibition of aggregation [6]: 3.7%
glutamate uptake change [7]: -17%
inclusion score [8]: 1.5
aggregation suppression score [9]: 1.08
survival [10]: 4.83 (inactive)
parasite load remaining [11]: 90.8% (inactive) and -0.22% (active) and 33.7% (inactive)
viability [11]: 83.9% and 75.8% and 93.4%
inhibition [12]: 11.3% (inactive)
red/green cell ratio (normalised) [13]: 1.34 (inactive)
normalised cell number [13, 21]: 0.89
normalised cell number [13, 22]: 1.19
activity remaining [14]: 112% (inactive)
fold change ([15]; stronger effect = lower value): 0.929 (inactive) and 0.938 (inactive)
fold change [15, 23]: 0.651 and 3.1
cell count [15, 24]: 8580 and 11200
cell count [15, 25]: 9240 and 11900
remaining NAD [17]: 10 nM (inactive)
luciferase signal [16]: 44 AU (inactive)

COc1ccc(/C=C/c2cc(O)cc(O)c2)cc1
inhibition [12]: 16.8% (inactive)
red/green cell ratio (normalised) [13]: 1.08 (inactive)
normalised cell number [13, 21]: 0.95
normalised cell number [13, 22]: 1.03
activity remaining [14]: 103% (inactive)
luciferase signal [16]: 176 AU (inactive)

COc1ccc2c(c1O)-c1c(OC)c(OC)cc3c1[C@H](C2)N(C)CC3
fluorescence slope change [1]: 13.7% (inactive)
survival [10]: 5.58 (inactive)
parasite load remaining [11]: 125% (inactive) and 105% (inactive) and 60.3% (inactive)
viability [11]: 106% and 65% and 79.8%
inhibition [12]: 3.42% (inactive)
red/green cell ratio (normalised) [13]: 1.1 (inactive)
normalised cell number [13, 21]: 0.99
normalised cell number [13, 22]: 1.09
activity remaining [14]: 116% (inactive)
fold change ([15]; stronger effect = lower value): 0.862 (inactive)
fold change [15, 23]: 1.06
cell count [15, 24]: 9380
cell count [15, 25]: 10900
luciferase signal [16]: 72 AU (inactive)

O=C(O)CCCOc1ccc(Cl)cc1Cl
inhibition [12]: -17.1% (inactive)
red/green cell ratio (normalised) ([13]; counts scaled to control wells, 1 = unselective): 0.77 (inactive)
normalised cell number [13, 21]: 1.36
normalised cell number [13, 22]: 1.05
activity remaining [14]: 103% (inactive)

O=C(O)CC[N+](=O)[O-]
inhibition [12]: -4.59% (inactive)
red/green cell ratio (normalised) [13]: 1.06 (inactive)
normalised cell number [13, 21]: 0.86
normalised cell number [13, 22]: 0.91
activity remaining [14]: 105% (inactive)
remaining activity [18]: 116% (inactive)
fold change ([15]; stronger effect = lower value): 1.06 (inactive)
fold change [15, 23]: 2.1
cell count [15, 24]: 10800
cell count [15, 25]: 10200
luciferase signal [16]: 152 AU (inactive)
z-score [19]: -0.29 (inactive)

O=C1C=CC(=O)c2c(O)cccc21
inhibition [2]: -40.3%
score [3]: 0.54
rescue above control [4]: 2.83
cytochrome c release ratio [5]: 0.82
inhibition of aggregation [6]: 100%
glutamate uptake change [7]: 42.9%
aggregation suppression score [9]: 0.876
inhibition [12]: -2.17% (inactive)
red/green cell ratio (normalised) [13]: 0.98 (inactive)
normalised cell number [13, 21]: 1.05
normalised cell number [13, 22]: 1.03
activity remaining [14]: 127% (inactive)
fold change ([15]; stronger effect = lower value): 0.989 (inactive)
fold change [15, 23]: 0.796
cell count [15, 24]: 2420
cell count [15, 25]: 2440
luciferase signal [16]: 52 AU (inactive)

COc1cc(OC)c(OC)cc1C=O
parasite load remaining [11]: 70.8% (inactive)
viability [11]: 91.7%
inhibition [12]: -2.13% (inactive)
red/green cell ratio (normalised) [13]: 1.04 (inactive)
normalised cell number [13, 21]: 1.13
normalised cell number [13, 22]: 1.18
activity remaining [14]: 109% (inactive)
fold change ([15]; stronger effect = lower value): 0.932 (inactive)
fold change [15, 23]: 0.878
cell count [15, 24]: 9380
cell count [15, 25]: 10100
z-score [20, 26]: -0.272 (inactive)
z-score [20, 27]: 0.673
luciferase signal [16]: 156 AU (inactive)

COC1=C[C@@H]2[C@@H]3Cc4ccc(OC)c(O)c4[C@]2(CCN3C)CC1=O
inhibition [12]: 2.36% (inactive)
red/green cell ratio (normalised) [13]: 0.75 (inactive)
normalised cell number [13, 21]: 1.39
normalised cell number [13, 22]: 1.03
activity remaining [14]: 94.1% (inactive)
luciferase signal [16]: 72 AU (inactive)

C[C@H](N)[C@H](O)c1ccc(O)c(O)c1
inhibition [2]: 6.31%
score [3]: 1.43
rescue above control [4]: 4.59
cytochrome c release ratio [5]: 0.9
inhibition of aggregation [6]: 7.58%
glutamate uptake change [7]: 12.7%
inclusion score [8]: 2
aggregation suppression score [9]: 1.14
parasite load remaining [11]: 61.3% (inactive) and 64.5% (inactive) and 57.8% (inactive)
viability [11]: 93.6% and 73.6% and 105%
inhibition [12]: -1.74% (inactive)
red/green cell ratio (normalised) [13]: 1.17 (inactive)
normalised cell number [13, 21]: 1.01
normalised cell number [13, 22]: 1.18
activity remaining [14]: 102% (inactive)
fold change ([15]; stronger effect = lower value): 0.912 (inactive) and 0.869 (inactive)
fold change [15, 23]: 1.02 and 0.57
cell count [15, 24]: 9300 and 11200
cell count [15, 25]: 10200 and 12900
z-score [20, 26]: -0.729 (inactive)
z-score [20, 27]: -1.14
remaining NAD [17]: 10 nM (inactive)
luciferase signal [16]: 16 AU (inactive)

CN[C@@H](C)[C@@H](O)c1ccccc1
inhibition [2]: 11.2%
score [3]: 1.57
rescue above control [4]: -0.65
cytochrome c release ratio [5]: 0.84
inhibition of aggregation [6]: 80.3%
glutamate uptake change [7]: -5.15%
inclusion score [8]: 2
aggregation suppression score [9]: 1.15
parasite load remaining [11]: 106% (inactive) and 61.4% (inactive)
viability [11]: 73.1% and 87.5%
inhibition [12]: 2.73% (inactive)
red/green cell ratio (normalised) [13]: 1.05 (inactive)
normalised cell number [13, 21]: 1.12
normalised cell number [13, 22]: 1.18
activity remaining [14]: 98.2% (inactive)
fold change ([15]; stronger effect = lower value): 0.905 (inactive)
fold change [15, 23]: 3.17
cell count [15, 24]: 11300
cell count [15, 25]: 12500
luciferase signal [16]: 36 AU (inactive)
